# Data from PubChem BioAssay (Tox21).
# Values joined by “and” are separate entries in the source; they are usually repeats but may differ in a detail not shown here. Equal values may be shown once. Results filed as inconclusive are left out. A call without a number means that no potency is given here. Values without a mark were called inactive. Active and inactive are the calls of the source. Unless noted, calls follow the shape of the dose curve; as a rule, active = well fitted curve in the direction sought with a large enough effect in the repeat runs; inconclusive = weak or mixed curves; inactive = no such curve, though single readings can be large; an effect the other way counts as inactive or inconclusive.
# How the values were obtained:
# [1] = qHTS assay to identify small molecule antagonists of the estrogen related receptor (ERR) signaling pathway from Tox21 library - cell viability counter screen (AID 1224834); also: nearly all actives have a fitted effect of over 30% in size; also: potency is read from the fitted curve at half-maximal effect
# Summary of the method: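 ERR reporter cells were plated 6 h before compound addition, then exposed to test compounds in DMSO for 17.5 h at 37 C. Viability was read as CellTiter-Fluor fluorescence after a 30-minute incubation at 37 C.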
# [2] = biological target: Luciferin 4-monooxygenase (Photinus pyralis) (UniProt P08659); test: qHTS assay to identify small molecule inhibitors of firefly luciferase (AID 1224835); also: series mostly up to about 120 µM; nearly all actives have a fitted effect of over 25% in size
# Sequence of Luciferin 4-monooxygenase (Photinus pyralis) (P08659 whole entry, looked up): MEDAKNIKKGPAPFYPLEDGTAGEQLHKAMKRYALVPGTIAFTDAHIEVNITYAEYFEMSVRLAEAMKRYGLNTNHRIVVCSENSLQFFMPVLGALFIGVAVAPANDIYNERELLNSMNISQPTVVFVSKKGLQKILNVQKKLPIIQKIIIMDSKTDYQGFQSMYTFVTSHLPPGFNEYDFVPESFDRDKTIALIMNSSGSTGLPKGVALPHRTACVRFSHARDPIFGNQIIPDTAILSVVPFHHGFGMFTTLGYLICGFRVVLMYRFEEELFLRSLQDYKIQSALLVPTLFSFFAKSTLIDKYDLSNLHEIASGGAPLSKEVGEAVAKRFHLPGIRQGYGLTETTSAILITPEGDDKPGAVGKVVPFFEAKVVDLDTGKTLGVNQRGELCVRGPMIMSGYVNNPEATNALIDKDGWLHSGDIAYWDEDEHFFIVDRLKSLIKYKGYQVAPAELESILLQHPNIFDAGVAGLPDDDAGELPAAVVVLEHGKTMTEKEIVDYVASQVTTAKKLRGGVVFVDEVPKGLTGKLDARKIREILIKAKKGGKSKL
# Summary of the method: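 Quantitative HTS format; KM concentrations of both substrates. Purified P. pyralis FLuc activity quantified from luminescence images.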
# [3] = qHTS assay to identify small molecule agonists of the constitutive androstane receptor (CAR) signaling pathway - cell viability counter screen (AID 1224836); also: nearly all actives have a fitted effect of over 45% in size; also: potency is read from the fitted curve at half-maximal effect; as to viability change, negative = cytotoxic: series mostly up to about 92 µM
# Summary of the method: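 HepG2 cells stably carrying hCAR and a CYP2B6-2.2kb reporter; 15-concentration compounds plus PK11195 (final 0.75 uM), 23 hr at 37 C/5% CO2. Viability read by CellTiter-Fluor fluorescence.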
# [4] = qHTS assay to identify small molecule antagonists of the constitutive androstane receptor (CAR) signaling pathway - cell viability counter screen (AID 1224837); also: nearly all actives have a fitted effect of over 45% in size; also: potency is read from the fitted curve at half-maximal effect; as to activity change, negative = cytotoxicity: series mostly up to about 92 µM
# Summary of the method: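 HepG2 cells stably expressing hCAR and a CYP2B6-2.2kb reporter were plated and pre-incubated 4 hr at 37 C/5% CO2, then given compounds at 15 concentrations plus 50 nM CITCO (final). After 23 hr, viability was read by CellTiter-Fluor fluorescence.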
# [5] = biological target: Nuclear receptor subfamily 1 group I member 3 (Homo sapiens) (UniProt Q14994); test: qHTS assay to identify small molecule antagonists of the constitutive androstane receptor (CAR) signaling pathway (AID 1224838); also: nearly all actives have a fitted effect of over 40% in size; also: potency is read from the fitted curve at half-maximal effect
# Sequence of Nuclear receptor subfamily 1 group I member 3 (Homo sapiens) (Q14994 whole entry, looked up): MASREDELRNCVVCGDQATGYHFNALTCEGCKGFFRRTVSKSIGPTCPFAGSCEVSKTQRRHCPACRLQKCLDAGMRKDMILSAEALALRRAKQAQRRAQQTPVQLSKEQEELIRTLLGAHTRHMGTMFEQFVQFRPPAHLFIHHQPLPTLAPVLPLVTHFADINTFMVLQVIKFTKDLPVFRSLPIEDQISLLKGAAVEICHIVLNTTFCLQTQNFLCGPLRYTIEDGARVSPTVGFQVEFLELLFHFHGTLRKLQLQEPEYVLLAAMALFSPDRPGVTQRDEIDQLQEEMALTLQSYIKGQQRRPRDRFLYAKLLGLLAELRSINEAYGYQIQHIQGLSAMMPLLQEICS
# Summary of the method: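 HepG2 cells stably co-transfected with hCAR and a CYP2B6-2.2kb luciferase reporter were seeded 4 h before compound addition at 15 concentrations. Cells were stimulated with 50 nM CITCO (final) for 24 h at 37 C; luciferase luminescence was then read.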
# [6] = biological target: Nuclear receptor subfamily 1 group I member 3 (Homo sapiens) (UniProt Q14994); test: qHTS assay to identify small molecule agonists of the constitutive androstane receptor (CAR) signaling pathway (AID 1224839);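 also: HepG2 cells stably carrying human CAR and a CYP2B6 luciferase reporter; series mostly up to about 92 µM; nearly all actives have a fitted effect of over 15% in size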
# Summary of the method: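 HepG2 cells stably co-transfected with hCAR and a CYP2B6-2.2kb luciferase reporter; compounds at 15 concentrations with 0.75 uM PK11195 present. After 24 hr at 37 C, luciferase read by ONE-Glo luminescence.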
# [7] = qHTS assay to identify small molecule antagonists of the estrogen related receptor signaling pathway with the pleiotropic PPARgamma coactivator (PGC) from Tox21 10K library - cell viability counter screen (AID 1224840; active = well fitted cell-killing curve with a large enough effect in the repeat runs, not every such curve was filed as active; also: nearly all actives have a fitted effect of over 40% in size; also: potency is read from the fitted curve at half-maximal effect)
# Summary of the method: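 PGC/ERR cells were seeded at 2,000 cells/well and left 6 hours at 37 C/5% CO2 before pin-tool addition of compounds in DMSO. After 17.5 hours at 37 C, CellTiter-Fluor was added and fluorescence read 30 minutes later.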
# [8] = qHTS assay to identify small molecule agonists of the estrogen related receptor signaling pathway with the pleiotropic PPARgamma coactivator (PGC) from Tox21 10K library (AID 1224842); also: nearly all actives have a fitted effect of over 15% in size
# Summary of the method: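 PGC/ERR reporter cells (NTP line) were seeded 2,000 per well, rested 6 h at 37 C/5% CO2, then pin-dosed with compounds in DMSO for 18 h at 37 C; luciferase read by One-Glo luminescence after 30 min at room temperature.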
# [9] = biological target: Thyrotropin receptor (Homo sapiens) (UniProt P16473); test: qHTS assay to identify small molecule agonists of the thyroid stimulating hormone receptor (TSHR) signaling pathway (AID 1224843; calls by dose curve; also: nearly all actives have a fitted effect of over 45% in size)
# Sequence of Thyrotropin receptor (Homo sapiens) (P16473 whole entry, looked up): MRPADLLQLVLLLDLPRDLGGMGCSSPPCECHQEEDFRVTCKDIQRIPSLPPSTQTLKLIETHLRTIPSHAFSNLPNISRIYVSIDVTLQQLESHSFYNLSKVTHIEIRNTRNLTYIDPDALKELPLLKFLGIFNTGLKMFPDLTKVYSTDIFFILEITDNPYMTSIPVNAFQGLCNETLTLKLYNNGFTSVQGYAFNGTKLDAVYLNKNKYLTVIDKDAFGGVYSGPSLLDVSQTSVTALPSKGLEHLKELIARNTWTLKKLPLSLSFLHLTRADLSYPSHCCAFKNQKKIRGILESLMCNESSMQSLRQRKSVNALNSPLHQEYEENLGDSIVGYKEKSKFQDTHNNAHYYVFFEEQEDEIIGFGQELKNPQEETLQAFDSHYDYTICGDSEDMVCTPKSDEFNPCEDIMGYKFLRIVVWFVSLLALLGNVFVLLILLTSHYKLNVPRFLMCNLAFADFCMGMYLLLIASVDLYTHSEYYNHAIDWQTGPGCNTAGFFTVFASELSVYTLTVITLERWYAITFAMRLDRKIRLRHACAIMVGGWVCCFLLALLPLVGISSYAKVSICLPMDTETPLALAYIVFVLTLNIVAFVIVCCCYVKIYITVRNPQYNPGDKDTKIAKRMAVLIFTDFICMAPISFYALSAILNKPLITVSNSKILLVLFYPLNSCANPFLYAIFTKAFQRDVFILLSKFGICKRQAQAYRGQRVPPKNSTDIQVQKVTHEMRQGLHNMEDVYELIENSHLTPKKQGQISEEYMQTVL
# Summary of the method: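 TSHR-expressing HEK293 cells (800 per well) were exposed to compounds for 30 min at room temperature. cAMP was then detected by HTRF competition with cAMP-d2 and anti-cAMP cryptate, read after 1 h at room temperature. Fifteen concentrations, triplicate.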
# [10] = qHTS assay to identify small molecule antagonists of the estrogen related receptor signaling pathway with the pleiotropic PPARgamma coactivator (PGC) from Tox21 10K library (AID 1224841; call rule not given here; also: series mostly up to about 92 µM; actives are mostly falling curves and most rising ones were filed inactive; nearly all actives have a fitted effect of over 50% in size)
# Summary of the method: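 PGC/ERR reporter cells were seeded at 2,000 cells/well and held 6 hours at 37 C/5% CO2 before pin-tool addition of compounds in DMSO. After 18 hours at 37 C, One-Glo was added and luminescence read after 30 minutes at room temperature.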
structure (smiles),measurement,setting,value
CCC(Cl)CCC(Cl)C(Cl)CC(Cl)C(Cl)C(Cl)CCl (stereo not drawn),Potency,[1],inactive
same,Potency,[2],inactive
same,Potency,[3],inactive
same,Potency,[4],inactive
same,Potency,[5],inactive
same,Potency,[6],inactive
same,Potency,[7],inactive
same,Potency,[8],inactive
same,Potency,[9],inactive
CCCCc1ncc(/C=C(\Cc2cccs2)C(=O)O)n1Cc1ccc(C(=O)O)cc1,Potency,[1],inactive
same,Potency,[2],inactive
same,Potency,[3],inactive
same,Potency,[4],inactive
same,Potency,[5],inactive
same,Potency,[6],inactive
same,Potency,[7],inactive
same,Potency,[9],inactive
CCCCOC(=O)CCCCCCCC(=O)OCCCC,Potency,[1],inactive
same,Potency,[2],inactive
same,Potency,[3],inactive
same,Potency,[4],inactive
same,Potency,[5],inactive
same,Potency,[6],inactive
same,Potency,[7],inactive
same,Potency,[10],inactive
same,Potency,[8],inactive
same,Potency,[9],inactive
CCCCC(=O)OCC(=O)[C@H]1[C@H](C)C[C@H]2[C@@H]3C[C@H](F)C4=CC(=O)C=C[C@]4(C)[C@@]3(F)[C@@H](O)C[C@@]21C,Potency,[1],inactive
same,Potency,[2],inactive
same,Potency,[3],inactive
same,Potency,[4],inactive
same,Potency,[5],inactive
same,Potency,[6],inactive
same,Potency,[7],inactive
same,Potency,[9],inactive
CN(C)CCN(Cc1ccc(Cl)cc1)c1ccccn1,Potency,[1],inactive
same,Potency,[2],inactive
same,Potency,[3],inactive
same,Potency,[4],inactive
same,Potency,[5],inactive
same,Potency,[6],inactive
same,Potency,[7],inactive
same,Potency,[9],inactive
CCCCCCCCCCCc1ccccc1,Potency,[1],inactive
same,Potency,[2],inactive
same,Potency,[3],inactive
same,Potency,[4],inactive
same,Potency,[5],inactive
same,Potency,[6],inactive
same,Potency,[7],inactive
same,Potency,[9],inactive
CCC(C)(C)CC,Potency,[1],inactive
same,Potency,[2],inactive
same,Potency,[3],inactive
same,Potency,[4],inactive
same,Potency,[5],inactive
same,Potency,[6],inactive
same,Potency,[7],inactive
same,Potency,[8],inactive
Nc1ccc([N+](=O)[O-])c(C(F)(F)F)c1,Potency,[1],inactive
same,Potency,[2],inactive
same,Potency,[3],inactive
same,Potency,[4],inactive
same,Potency,[5],inactive
same,Potency,[6],inactive
same,Potency,[7],inactive
same,Potency,[10],inactive
same,Potency,[8],inactive
same,Potency,[9],inactive
O=C(O)c1ccc(S(=O)(=O)O)cc1C(=O)O,Potency,[1],inactive
same,Potency,[2],inactive
same,Potency,[3],inactive
same,Potency,[4],inactive
same,Potency,[5],inactive
same,Potency,[6],inactive
same,Potency,[7],inactive
same,Potency,[8],inactive
same,Potency,[9],inactive
c1cc(CCCc2ccncc2)ccn1,Potency,[1],inactive
same,Potency,[2],inactive
same,Potency,[3],inactive
same,Potency,[4],inactive
same,Potency,[5],inactive
same,Potency,[6],inactive
same,Potency,[7],inactive
same,Potency,[8],inactive
same,Potency,[9],inactive
CCCC(=O)Nc1ccc(O)c(C(C)=O)c1,Potency,[1],inactive
same,Potency,[2],inactive
same,Potency,[3],inactive
same,Potency,[4],inactive
same,Potency,[5],inactive
same,Potency,[6],inactive
same,Potency,[7],inactive
same,Potency,[9],inactive
CC(=O)NO,Potency,[1],inactive
same,Potency,[2],inactive
same,Potency,[3],inactive
same,Potency,[4],inactive
same,Potency,[5],inactive
same,Potency,[6],inactive
same,Potency,[7],inactive
same,Potency,[9],inactive
CCOC(=O)c1cccnc1,Potency,[1],inactive
same,Potency,[2],inactive
same,Potency,[3],inactive
same,Potency,[4],inactive
same,Potency,[5],inactive
same,Potency,[6],inactive
same,Potency,[7],inactive
same,Potency,[9],inactive
C=CC(=O)OCCOCCOCCOCCOC(=O)C=C,Potency,[1],30.8 µM (active) and 24.1 µM (active)
same,Potency,[2],inactive
same,Potency,[3],54.8 µM (active) and 60.6 µM (active)
same,Potency,[4],48.8 µM (active) and 54 µM (active)
same,Potency,[5],61.4 µM (active)
same,Potency,[6],inactive
same,Potency,[7],27.4 µM (active) and 27.1 µM (active)
same,Potency,[9],inactive
CCCCCCCCCCCC(=O)OC[C@@H](O)[C@H]1OC[C@H](OCCO)[C@H]1OCCO,Potency,[1],inactive
same,Potency,[2],inactive
same,Potency,[3],inactive
same,Potency,[4],inactive
same,Potency,[5],inactive
same,Potency,[6],inactive
same,Potency,[7],inactive
same,Potency,[9],inactive
Nc1cccc(S(=O)(=O)c2cccc(N)c2)c1,Potency,[1],inactive
same,Potency,[2],inactive
same,Potency,[3],inactive
same,Potency,[4],inactive
same,Potency,[5],inactive
same,Potency,[6],inactive
same,Potency,[7],inactive
same,Potency,[10],inactive
same,Potency,[8],inactive
same,Potency,[9],inactive
C=CCOC(=O)CCC1CCCCC1,Potency,[1],inactive
same,Potency,[2],inactive
same,Potency,[3],inactive
same,Potency,[4],inactive
same,Potency,[5],inactive
same,Potency,[6],inactive
same,Potency,[7],inactive
same,Potency,[10],inactive
same,Potency,[8],inactive
same,Potency,[9],inactive
COC(C)(C)CCO,Potency,[1],inactive
same,Potency,[2],inactive
same,Potency,[3],inactive
same,Potency,[4],inactive
same,Potency,[5],inactive
same,Potency,[6],inactive
same,Potency,[7],inactive
same,Potency,[10],inactive
same,Potency,[8],inactive
same,Potency,[9],inactive
Cc1cccc(C)c1NC(=O)CN(CC(=O)O)CC(=O)O,Potency,[1],inactive
same,Potency,[2],inactive
same,Potency,[3],inactive
same,Potency,[4],inactive
same,Potency,[5],inactive
same,Potency,[6],inactive
same,Potency,[9],inactive
O=C1[C@H]2CCCC[C@H]2C(=O)N1CCCCN1CCN(c2nsc3ccccc23)CC1,Potency,[1],29.8 µM (active)
same,Potency,[2],inactive
same,Potency,[3],inactive
same,Potency,[4],inactive
same,Potency,[5],inactive
same,Potency,[6],inactive
same,Potency,[8],inactive
same,Potency,[9],inactive
Brc1c2ccccc2c(Br)c2ccccc12,"viability change, negative = cytotoxic",[1],-0.56% [at 8.39 µM]
same,"activity change, negative = inhibition",[2],2.43% [at 10.5 µM]
same,"viability change, negative = cytotoxic",[3],3.16% [at 8.39 µM]
same,"activity change, negative = cytotoxicity",[4],6.42% [at 8.39 µM]
same,"activity, negative = inhibition",[5],22.1% [at 8.39 µM]
same,activation,[6],11.6% [at 8.39 µM]
same,"activity, negative = inhibition",[10],52.5% [at 8.39 µM]
same,activation,[8],2.94% [at 8.39 µM]
same,activation,[9],-2.14% [at 8.39 µM]
O=CC1CC=CCC1 (stereo not drawn),Potency,[1],inactive
same,Potency,[2],inactive
same,Potency,[3],inactive
same,Potency,[4],inactive
same,Potency,[5],inactive
same,Potency,[6],inactive
same,Potency,[7],inactive
same,Potency,[9],inactive
CCCCC(CC)COC(=O)CCCCCCCCC(=O)OCC(CC)CCCC (stereo not drawn),Potency,[1],inactive
same,Potency,[2],inactive
same,Potency,[3],inactive
same,Potency,[4],inactive
same,Potency,[5],inactive
same,Potency,[6],inactive
same,Potency,[8],inactive
same,Potency,[9],inactive
c1ccc(CNCCNCc2ccccc2)cc1,Potency,[1],inactive
same,Potency,[2],inactive
same,Potency,[3],inactive
same,Potency,[4],inactive
same,Potency,[5],inactive
same,Potency,[6],inactive
same,Potency,[7],inactive
same,Potency,[9],inactive
O=C1C(O)=C(O)C(=O)C(O)=C1O,Potency,[1],inactive
same,Potency,[2],inactive
same,Potency,[3],inactive
same,Potency,[4],inactive
same,Potency,[5],inactive
same,Potency,[6],inactive
same,Potency,[7],inactive
same,Potency,[9],inactive
